Compound activity as filed in PubChem.
ELG1 repair inh: ELG1-dependent DNA repair inhibition; HEK293T ELG1-luciferase reporter, luminescence, 16 h; DNA damage induced by 5-fluorouridine; AID 504467; Potency, µM (doses to about 46.1 µM), for inactives: top-dose activity change, negative = inhibition, most hits filed as inhibitors; actives 2.3% (n = 330,000); note: % is set by controls: 0 for no effect and ±100 for the full control effect; nearly all actives have a fitted effect of over 55% in size
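In this reporter screen, reduction of luminescence relative to DMSO vehicle indicated activity. Compounds and 5-fluorouridine were added together to 2,000 cells per well, incubated for 16 hr at 37 °C, then developed with ONE-Glo.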
Rab9 promoter act: activates the Rab9 promoter | Potency, µM (top dose mostly 9.22 µM), without a hit: at the top dose activation, negative = inhibition, most hits filed as activators | actives 2.8% (n = 320,000) | Huh7 Rab9 promoter-luciferase reporter, luminescence, 24 h; note: % of control where 0% means no effect; nearly all actives have a fitted effect of over 60% in size
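Luminescence read-out: Huh7 cells stably expressing Rab9-luciferase, treated 24 h with compound at 37 °C, then lysed with luciferase reagent for 10 min at ambient before reading.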
SMN2 splice enh: SMN2 splice variant enhancement; Potency, µM (doses to about 46.1 µM), inactives show at the top dose activity change, positive = activation, hits mostly activators; HEK293 SMN2-luciferase splicing reporter, luminescence, 30-36 h; AID 1458; actives 2.8% (n = 210,000); note: % of control where 0% means no effect; nearly all actives have a fitted effect of over 55% in size
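HEK293 cells carry an SMN2 […]–luciferase reporter in which exon 7 inclusion puts luciferase in frame. Cells were plated 10-12 h before compound addition, then incubated 30-36 h at 37C. ONE-Glo luminescence was read; sodium butyrate at 4.5 mM final served as control.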
NPC1 promoter act: activators of NPC1 promoter. Potency, µM (highest dose often 9.22 µM), for inactives: at the top dose activation, usual class: activators. actives 2.4% (n = 320,000). AID 485313. Huh7 NPC1 promoter luciferase reporter, 24 h; note: % of control where 0% means no effect; nearly all actives have a fitted effect of over 60% in size
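Quantitative HTS used a cell-based reporter: Huh7 cells stably bearing the NPC1 promoter upstream of luciferase were treated with compounds for 24 h, and promoter activation was read as luminescence.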
ELG1 genotox: inducers of genotoxicity in HEK293T ELG1-luciferase cells. HEK293T ELG1-luciferase reporter, luminescence, 16 h. actives 1.3% (n = 330,000). AID 504466. Potency, µM (doses to about 46 µM), for inactives: at the highest dose activity change, positive = activation, most hits filed as activators; note: % of control where 0% means no effect; nearly all actives have a fitted effect of over 60% in size
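Quantitative HTS format in 1536-well plates. HEK293T ELG1-luciferase reporter cells receive test compound and are incubated 16 hr at 37 °C, 5% CO2; ONE-Glo added, 30 min room temperature, then luminescence read.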
FLuc counter: inhibits or activates purified firefly luciferase, miR-21 counter-screen | P08659 | purified FLuc, Km substrates, luminescence inhibition | Potency, µM (series often up to 57.5 µM), inactives show top-dose activity change, negative = inhibition, most hits filed as inhibitors | actives 6.9% (n = 360,000);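 note: plate controls were vehicle for no effect and reference inhibitor for full effect; nearly all actives have a fitted effect of over 55% in size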
Target sequence (P08659 whole entry, looked up): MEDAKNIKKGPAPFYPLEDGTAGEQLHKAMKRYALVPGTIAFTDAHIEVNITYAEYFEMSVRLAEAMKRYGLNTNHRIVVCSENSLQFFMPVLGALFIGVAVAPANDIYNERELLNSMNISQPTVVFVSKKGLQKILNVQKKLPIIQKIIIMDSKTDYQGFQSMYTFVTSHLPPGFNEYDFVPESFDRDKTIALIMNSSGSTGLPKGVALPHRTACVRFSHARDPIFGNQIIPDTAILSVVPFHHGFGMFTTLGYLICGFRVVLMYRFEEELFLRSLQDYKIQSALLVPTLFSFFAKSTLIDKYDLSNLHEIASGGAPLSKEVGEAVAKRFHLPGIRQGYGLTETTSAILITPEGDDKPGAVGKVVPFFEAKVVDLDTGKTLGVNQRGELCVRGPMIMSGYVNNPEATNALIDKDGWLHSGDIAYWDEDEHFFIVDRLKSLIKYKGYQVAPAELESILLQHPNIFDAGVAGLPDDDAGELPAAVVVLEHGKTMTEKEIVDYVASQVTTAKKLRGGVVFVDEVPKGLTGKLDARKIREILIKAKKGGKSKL
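Purified P. pyralis luciferase, 10 nM final, with Km-level 10 uM D-luciferin and 10 uM ATP in 50 mM Tris acetate pH 7.5, 10 mM Mg acetate, 0.01% Tween-20, 0.05% BSA; 6-point qHTS titration about 60 µM downward; luminescence read.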
* = called active by the depositor; ? = inconclusive; · = no result shown; [ ] = another dose, or the depositor's remark. Shown are actives, neighbours in structure and some others; about 9.4% of the full set was active somewhere. Calls come from the whole dose curve; as a rule, active = well fitted curve in the direction sought with a large enough effect; inconclusive = small, poorly fitted or top-dose-only effect, or another doubt; inactive = no such curve, though single readings can be large; an effect the other way counts as inactive or inconclusive. Potency is the fitted concentration of half-maximal effect.

SMILES | ELG1 repair inh | Rab9 promoter act | SMN2 splice enh | NPC1 promoter act | ELG1 genotox | FLuc counter
CCNC(=S)N/N=C/c1cccc(/C=N/NC(=S)NCC)c1 | -7% | 14% | 3% | 9% | -1% | 2%
COc1cc2c(cc1OC)n(CC(=O)NC1CCCCCC1)n1c(C)cc(=O)nc21 | 1% | 10% | · | -2% | 12% | 0%
O=C(Nc1cccc(-c2nc3ccccc3o2)c1)c1cc([N+](=O)[O-])ccc1N1CCOCC1 | · | · | 6% | · | · | ?
Cc1ccc(Cl)cc1NC(=O)Cn1nnc2sc3c(c2c1=O)CCC(C(C)(C)C)C3 (stereo not drawn) | · | · | -3% | · | · | 0%
CCOc1ccc(Nc2sc(C(=O)c3ccc4c(c3)OCO4)c(N)c2S(=O)(=O)c2ccc(C)cc2)cc1 | · | · | · | · | · | 2%
CC(=O)Nc1ccc(NC(=O)CCSCCc2ccccn2)cc1 | 15% | 1% | -12% | 2% | 0% | -2%
COc1ccc(NC(=O)/C(C#N)=C/c2ccc(OCc3cc(=O)n4nc(C)sc4n3)cc2)cc1 | · | · | 1% | · | · | -3%
N#Cc1ccc(CN2CC3(CCN(C(=O)c4cccc(F)c4)CC3)C2)cc1 | · | · | -26% | · | · | ·
CCN(CC)S(=O)(=O)c1cc(C(=O)Nc2cc(Cl)ccc2N2CCN(C)CC2)ccc1Cl | 18µM* | -3% | -12% | -2% | -24% | -12%
O=C(Nc1nnc(C2CC2)s1)c1ccc(Cl)nc1 | ? | ? | · | ? | ? | 12µM*
On1c(-c2ccc(Cl)cc2)nc2ccccc21 | 28% | ? | -27% | ? | 10% | 19µM*
O=S(=O)(c1ccc(-c2cc(C(F)(F)F)on2)s1)N1CCN(c2cccc(Cl)c2)CC1 | · | · | · | · | · | -5%
COc1ccc(CC(=O)N/N=C(/C)c2ccco2)cc1 | 3% | -3% | · | -11% | 0% | 0%
CN(Cc1nc(Cc2cccc(F)c2)no1)CC1CCOCC1 | -16% | -1% | 0% | -4% | 1% | 1%
CC(=O)c1ccc(N2CCN(C(=O)c3n[nH]c4ccccc34)CC2)cc1 | 0% | -2% | -5% | -8% | -2% | -8%
O=C(/C=C/Nc1ccccc1C(F)(F)F)c1ccco1 | ? | 0.71µM* | 10µM* | 2µM* | 2.9µM* | 1.2µM*
c1ccc2nc3ccccc3nc2c1 | 2% | 21% | -7% | 6% | 0% | -14%
CC(=O)c1c(C)[nH]c(C(=O)NC2CCSc3ccccc32)c1C (stereo not drawn) | 5.8µM* | -6% | · | -4% | -3% | -4%
O=C(CSc1nc(-c2ccccc2)c(-c2ccccc2)[nH]1)N1CCN(S(=O)(=O)c2ccccc2)CC1 | 16µM* | -3% | -10% | -1% | -6% | 1%
Cc1ccc2nc(SCC(=O)Nc3ccc4c(c3)OCCO4)[nH]c2c1 | 1% | 1% | -4% | -5% | 17% | 15µM*
CC(=O)Nc1ccc(/C=C/c2ccc3c([N+](=O)[O-])cccc3n2)cc1 | ? | 1.1µM* | ? | ? | ? | ?
CCn1cc(C(=O)NCc2ccc3c(c2)OCO3)c(=O)c2cc(S(=O)(=O)N3CCOCC3)ccc21 | ? | -7% | ? | -5% | -1% | -3%
O=C(Nc1cccnc1)c1cc(-c2ccc3c(c2)OCO3)on1 | ? | 5% | -11% | 5% | ? | 0.48µM*
CCC(C)NC(=O)c1ccc2c(=O)n3c(nc2c1)CCCCC3 (stereo not drawn) | · | · | -5% | · | · | -4%
CCOc1ccc(C(=O)NCCn2cc(SCC(=O)NCCc3ccc(OC)c(OC)c3)c3ccccc32)cc1 | · | · | 0% | · | · | ?
SMILES | ELG1 repair inh | Rab9 promoter act | SMN2 splice enh | NPC1 promoter act | ELG1 genotox | FLuc counter
COc1cccc(NS(=O)(=O)c2cc(-c3cnc(C4CC4)o3)ccc2C)c1 | · | · | · | · | · | -16%
O=C(COc1ccccc1)NC1CCCCCCC1 | ? | 18% | · | 20% | 14% | -17%
O=C(c1ccc(CSCc2ccccc2F)o1)N1CCN(c2ccc(N3CCOCC3)nn2)CC1 | 18µM* | 0% | -47% | -3% | -31% | ?
COc1cccc(/C=N/NC(=O)C(C)Cn2cnc3ccccc32)c1 (stereo not drawn) | ? | -5% | · | -3% | -7% | 15µM*
COc1ccc2c(Sc3ccccc3)c(C(=O)NCCc3ccc(Cl)cc3)[nH]c2c1 | · | · | · | · | · | 5.4µM*
c1ccc(-c2cc(-c3ccccc3)c3c(n2)-c2ccccc2OC3)cc1 | · | · | -4% | · | · | ?
O=c1cc(-c2ccc([N+](=O)[O-])cc2)nc2cc(-c3ccc(Cl)cc3)[nH]n12 | -1% | -7% | -3% | 0% | -1% | ?
Cc1ccccc1NC(=O)CSc1cn(CC(=O)N2CCCCCC2)c2ccccc12 | · | · | · | · | · | 5%
CCc1ccc(NC(=O)CSc2nc(CSc3ccc(C)cc3)cc(=O)[nH]2)cc1 | 0% | -3% | · | -6% | 6% | 19µM*
C=CCN1C(=O)C(CC(=O)NCC)SC1=Nc1ccccc1OC (stereo not drawn) | ? | -3% | · | -5% | 4% | 0%
C/C(=N/NC(=O)c1cccc(N2CCCC2=O)c1)c1ccncc1 | ? | 3.2µM* | · | ? | ? | 15µM*
COc1ccc(C2CC(=O)Nc3c2c(=O)[nH]c2nc4ccccc4n32)cc1 (stereo not drawn) | · | · | -5% | · | · | -13%
C(=C\c1ccc(/C=C/c2ccccc2)nn1)/c1ccccc1 | 14% | 10% | · | -1% | 3% | ?
N#C/C(=C\c1ccc(O)c(O)c1)C(=O)Nc1ccccc1 | ? | -21%[46.1 µM] | 22µM* | 23%[46.1 µM] | ? | ?
Cc1ccccc1NC(=S)N/N=C/C(C)c1ccccc1 (stereo not drawn) | -16% | -1% | -12% | -14% | 0% | -14%
CC(C)c1ccc(-n2cccc2/C=C2/C(=N)N3C=CSC3=NC2=O)cc1 | 16µM* | -2% | -24% | 1% | -14% | -4%
Cc1cc(C(F)F)n2nc(C(=O)Nc3sc4c(c3C(N)=O)CCC4)nc2n1 | ? | -2% | -8% | 2% | 1% | 12µM*
Cc1cc(C)c2c(N)c(C(=O)N/N=C/c3cccs3)sc2n1 | ? | 1.6µM* | · | 1.8µM* | ? | ?
CCN(C(=O)Cn1ncc2c(=O)oc3ccc(C)cc3c21)c1cc(OC)ccc1OC | · | · | -9% | · | · | -3%
CCOC(=O)c1nc(NNC(=O)c2ccc([N+](=O)[O-])cc2)sc1C | 16µM* | -36% | · | -36% | -15% | -16%
